SF-1 inh – blocks the human nuclear receptor SF-1. CHO-K1 Gal4-SF-1 LBD luciferase reporter. inhibition, % at 10 µM. 65,000 compounds, 0.55% hits. AID 525;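 active means inhibition above the mean inhibition of all tested compounds plus 3 SD, cut at about 48% in these data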
Of the large screens only hits and unclear results are named; the others gave an inactive call. This excerpt belongs to a sample that is enriched for hits.

CCOC(=O)N1CCN(C(=O)CN2C(=O)CC(C)(C)S(=O)(=O)c3ccccc32)CC1	none
Cc1noc(NS(=O)(=O)c2ccc(NC(=O)c3ccc(Br)o3)cc2)c1C	none
O=C(O)c1ccc2c(c1)C(=O)N(Cc1ccccc1)C2=O	none
O=C(OC(C(=O)NCc1cccs1)c1ccccc1Cl)c1ccco1 (centres undefined)	none
Cc1ccc(-c2cc3nc(C)cc(NCc4ccco4)n3n2)cc1	none
CCOc1ccc2nc(N3CCCCCC3)sc2c1	none
COc1ccc(CNC(=O)c2cccc(N3CCCC3=O)c2)cc1	none
CC(C)(C)n1ncc2c(=O)n(CC(=O)NCc3ccccc3)cnc21	none
Cc1cnc(NC(=O)CSc2nnc(COc3c(C)cccc3C)o2)s1	none
COc1ccc(-n2c(C)cc(C(=O)Cn3c(NCCO)nc4ccccc43)c2C)cc1	none
CCN(CC)C(=O)Oc1ccccc1NC(C)=O	none
COC(=O)c1ccc(CSc2nc(C)nc3sc(C)c(C)c23)o1	none
O=C(O)CSc1ccccn1	none
O=S(=O)(NCc1ccncc1)c1ccc(Br)s1	SF-1 inh 82.9
O=C(O)c1cccc(COc2ccc(CO)cc2Cl)c1	SF-1 inh 94
COc1ccc(-n2c(N)c(C(=O)NCc3ccco3)c3nc4ccccc4nc32)c(OC)c1	none
C=CCn1c(C)cc(C(=O)CSc2nnc(NCc3ccccc3)s2)c1C	none
Cc1ccnc(NC(=O)CCCOc2cc(=O)n(C)c3ccccc23)c1	SF-1 inh 59.0
CC(=O)Cc1nsc(NC(=O)c2cc(-c3cccc(C(F)(F)F)c3)oc2C)n1	none
COC(=O)c1sc(NC(=O)CSc2nnnn2-c2ccc(C)cc2C)nc1C	none
Cc1ccc(-c2nnn(CC(=O)N(Cc3ccco3)C(C(=O)NC(C)(C)C)c3cccs3)n2)o1 (centres undefined)	none
CCOc1ccc(OCc2cccc(C(=O)O)c2)cc1	SF-1 inh 95
CCOc1ccccc1-c1nc(-c2ccc(C)nc2OC)no1	none
CC(C)CN(C(=O)c1ccc(=O)n(C)n1)c1nc2ccccc2s1	none
Nc1nc(CSc2ccccn2)nc(Nc2ccccc2)n1	none
c1ccc2c(c1)CCN(CCCNc1nc3ccccc3n3cnnc13)C2	none
CCNc1nc2c(c(=O)n(C)c(=O)n2C)n1Cc1ccc(Cl)cc1	SF-1 inh 54.0

Bioassay records: PubChem BioAssay, The Scripps Research Institute Molecular Screening Center
